Test results reported in PubChem BioAssay (NCATS).
Where “and” joins values, the source holds several entries; their conditions need not be identical. Equal values may be shown once. Inconclusive results are not listed. Some structures have more than one record in an assay (separate samples or runs), and their calls can disagree. Calls of active or inactive are those of the source. Calls follow the shape of the dose curve; as a rule, active = well fitted curve in the direction sought with a large enough effect; inconclusive = small, poorly fitted or top-dose-only effect, or another doubt; inactive = no such curve, though single readings can be large; an effect the other way counts as inactive or inconclusive.

How the values were obtained:
[1] = target: Alpha-galactosidase (Coffea arabica) (UniProt Q42656); assay: Counterscreen for Glucocerebrosidase Inhibitors: qHTS Assay for Coffee Bean alpha-Galactosidase at pH 4.5 (AID 957); also: series mostly up to about 77 µM
Chain of Alpha-galactosidase (Coffea arabica) (Q42656 whole entry, looked up): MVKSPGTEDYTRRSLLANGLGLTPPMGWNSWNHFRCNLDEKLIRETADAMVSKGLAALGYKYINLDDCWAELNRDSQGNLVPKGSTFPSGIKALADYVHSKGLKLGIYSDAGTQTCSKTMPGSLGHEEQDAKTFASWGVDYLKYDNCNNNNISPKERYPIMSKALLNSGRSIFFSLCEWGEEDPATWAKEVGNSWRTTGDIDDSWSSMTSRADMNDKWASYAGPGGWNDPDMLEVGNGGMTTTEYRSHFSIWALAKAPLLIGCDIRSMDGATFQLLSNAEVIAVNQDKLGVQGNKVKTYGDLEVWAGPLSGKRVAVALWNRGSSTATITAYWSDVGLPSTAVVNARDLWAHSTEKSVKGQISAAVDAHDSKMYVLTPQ
Outline: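 Coffee bean enzyme (2 nM) with 80 uM 4-methylumbelliferyl alpha-D-galactopyranoside in 50 mM citric acid, 0.005% Tween-20, pH 4.5, 20 min at room temperature; compounds 0.7 nM–77 uM. Stopped at pH 10, fluorescence 365/440 nm; AC50 from Hill fits.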

[2] = MultiTox-Fluor Cytotoxicity Assay - LYMP1-001 - Live Cells (AID 947); also: potency is read from the fitted curve at half-maximal effect
[3] = Cell Viability - LYMP1-002 - Assay at 16 hr (AID 948); also: potency is read from the fitted curve at half-maximal effect
Outline: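 ATP luminescence (CellTiter-Glo) was measured after 16 hr compound exposure at 37 C of 2500 lymphoblastoid LYMP1-002 cells per well. Concentration-response curves were fitted with the Hill equation to give AC50.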

[4] = MultiTox-Fluor Cytotoxicity Assay - LYMP1-002 - Live Cells (AID 955);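 also: cells exposed to compound for 16 hours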; also: potency is read from the fitted curve at half-maximal effect
Outline: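 Human lymphoblastoid LYMP1-002 cells, 2500/well, treated 16 h at 37 C in complete medium. Live-cell protease activity via GF-AFC fluorescence (Ex/Em 405/510) after 60 min reagent incubation; AC50 from Hill fits.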

[5] = MultiTox-Fluor Cytotoxicity Assay - LYMP1-003 - Dead Cells (AID 961); also: nearly all actives have a fitted effect of over 70% in size; also: potency is read from the fitted curve at half-maximal effect
Outline: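 Dead-cell protease release, detected as bis-AAF-R110 fluorescence at 485/520 nm, was measured in LYMP1-003 cells after 16 h compound treatment at 37 C. AC50 values came from Hill-modeled qHTS curves normalized to DMSO (0%) and 15 uM tetraoctylammonium bromide (100%).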

[6] = Cell Viability - LYMP1-003 - Assay at 24 hr (AID 963); also: potency is read from the fitted curve at half-maximal effect
Outline: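 Human lymphoblastoid LYMP1-003 cells, 2500/well, treated 24 h at 37 C in complete medium. Viability read as intracellular ATP by CellTiter-Glo luminescence after 30 min at room temperature; AC50 from Hill-equation fits of qHTS concentration-response.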

[7] = Cell Viability - LYMP1-003 - Assay at 40 hr (AID 964); also: nearly all actives have a fitted effect of over 60% in size; also: potency is read from the fitted curve at half-maximal effect
Outline: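 LYMP1-003 human lymphoblastoid cells, 2500/well, preincubated 5 h at 37 C, then treated with compound for 40 h at 37 C. Intracellular ATP read by CellTiter-Glo luminescence after 30 min at room temperature; AC50 from Hill-equation fits.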

[8] = Cell Viability - LYMP2-013 (AID 970); also: potency is read from the fitted curve at half-maximal effect; nearly all actives have a fitted effect of over 55% in size
Outline: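 Human lymphoblastoid LYMP2-013 cells, 2500/well, treated 24 h at 37 C in complete medium; viability as intracellular ATP by CellTiter-Glo luminescence after 30 min. AC50 from Hill fits of qHTS concentration-response.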

[9] = Cell Viability - LYMP2-015 (AID 971); also: potency is read from the fitted curve at half-maximal effect; nearly all actives have a fitted effect of over 55% in size
Outline: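 LYMP2-015 human lymphoblastoid cells (2500/well) in complete medium, compound-treated 24 h at 37 C; viability read as cellular ATP by CellTiter-Glo luminescence after 30 min at room temperature. AC50 from Hill-equation fits of qHTS concentration-response data.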

[10] = Cell Viability - LYMP2-017 (AID 972); also: potency is read from the fitted curve at half-maximal effect; nearly all actives have a fitted effect of over 55% in size
Outline: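 LYMP2-017 human lymphoblastoid cells (2500/well) settled 5 hr at 37 C, then exposed to compound 24 hr at 37 C in complete medium. Viability taken as intracellular ATP by CellTiter-Glo luminescence after 30 min at RT; AC50 from Hill fits.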

[11] = MultiTox-Fluor Cytotoxicity Assay - LYMP1-003 - Live Cells (AID 962);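 also: potency is read from the fitted curve at half-maximal effect; cells exposed to compound for 16 hours at 37 °C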
Outline: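 LYMP1-003 lymphoblastoid cells, 2500/well in complete medium, treated 16 h at 37 C; live-cell protease cleavage of GF-AFC read by fluorescence (Ex/Em 405/510) after 60 min reagent; AC50 from Hill fits of concentration-response.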

[12] = Cell Viability - LYMP2-003 (AID 965);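 also: potency is read from the fitted curve at half-maximal effect; cells exposed to compounds for 24 h before reading; nearly all actives have a fitted effect of over 50% in size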
Outline: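 CellTiter-Glo luminescence quantified ATP loss after 24 h compound treatment of LYMP2-003 lymphoblastoid cells at 37 C. Titration series were fitted with the standard Hill equation to give AC50.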

[13] = Cell Viability - LYMP2-004 (AID 966); also: potency is read from the fitted curve at half-maximal effect; nearly all actives have a fitted effect of over 65% in size
Outline: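 Lymphoblastoid LYMP2-004 cells, 2500 per well, were preincubated for 5 hr and then treated with compound for 24 h at 37 C in complete medium. Viability was read as cellular ATP by CellTiter-Glo luminescence, and AC50 values were taken from Hill fits to concentration-response data.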

[14] = Cell Viability - LYMP2-005 (AID 967); also: potency is read from the fitted curve at half-maximal effect
Outline: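 LYMP2-005 human lymphoblastoid cells (2500/well) were treated with compounds for 24 h at 37 C. Intracellular ATP was then measured by CellTiter-Glo luminescence after 30 min at room temperature. AC50 values came from Hill-equation fits of qHTS concentration-response data.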

[15] = Cell Viability - LYMP2-009 (AID 968); also: potency is read from the fitted curve at half-maximal effect; nearly all actives have a fitted effect of over 55% in size
[16] = Cell Viability - LYMP2-011 (AID 969); also: potency is read from the fitted curve at half-maximal effect; nearly all actives have a fitted effect of over 60% in size
Outline: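 2500 cells/well in complete medium, compound-treated 24 h at 37 C. Viability read as intracellular ATP by CellTiter-Glo luminescence after 30 min at room temperature. AC50 from Hill fits of qHTS concentration-response data.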

[17] = Cell Viability - LYMP2-019 (AID 973)
Outline: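 Human lymphoblastoid LYMP2-019 cells (2500/well) preincubated 5 h at 37 C, then treated 24 h at 37 C in complete medium. Viability by CellTiter-Glo ATP luminescence after 30 min at room temperature; AC50 from Hill fits.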

[18] = Cell Viability - LYMP2-021 (AID 974)
Outline: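 Human lymphoblastoid LYMP2-021 cells, 2500/well in complete medium, treated 24 hours at 37 C. Intracellular ATP by CellTiter-Glo luminescence (30 min, RT); AC50 from Hill fits of concentration-response.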

[19] = MultiTox-Fluor Cytotoxicity Assay - LYMP1-002 - Dead Cells (AID 960); also: nearly all actives have a fitted effect of over 60% in size; also: potency is read from the fitted curve at half-maximal effect
Outline: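 Human lymphoblastoid LYMP1-002 cells, 2500/well, treated 16 h at 37 C; dead-cell protease cleavage of bis-AAF-R110 read by fluorescence (485/520); normalized to DMSO and 15 uM tetraoctylammonium bromide; AC50 from Hill fit.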

## CCOC(=O)C(C)(C)Oc1ccc(Cl)cc1
[1]
  outcome: inactive

## C[C@@H]1C[C@@H]([C@H](O)CC2CC(=O)NC(=O)C2)C(=O)[C@@H](C)C1
[2]
  Potency: inactive
[3]
  Potency: inactive
[4]
  Potency: inactive
[5]
  Potency: 50.1 µM (active) and inactive
[6]
  Potency: inactive
[7]
  Potency: 2 µM (active) and inactive
[8]
  Potency: 2 µM (active)
[9]
  Potency: 2 µM (active) and 1 µM (active)
[10]
  Potency: 1.58 µM (active)

## CN(C)CCN(Cc1cccs1)c1ccccn1
[1]
  outcome: inactive

## CN(C)CCCN1c2ccccc2Sc2ccccc21
[1]
  outcome: inactive

## CN(C)C(=S)SSC(=S)N(C)C
[2]
  Potency: 39.8 µM (active)
[3]
  Potency: 20 µM (active)
[4]
  Potency: 10 µM (active)
[5]
  Potency: 12.6 µM (active)
[11]
  Potency: 50.1 µM (active)
[6]
  Potency: 15.8 µM (active)
[12]
  Potency: 0.251 µM (active)
[13]
  Potency: 0.251 µM (active)
[14]
  Potency: 0.501 µM (active)
[15]
  Potency: 0.199 µM (active)
[16]
  Potency: 0.316 µM (active)
[8]
  Potency: 0.398 µM (active)
[9]
  Potency: 251 nM (active)
[10]
  Potency: 0.199 µM (active)
[17]
  Potency: 0.199 µM (active)
[18]
  Potency: 0.501 µM (active)

## OCc1cc(C(O)CNCCCCCCOCCCCc2ccccc2)ccc1O (stereo not given)
[1]
  outcome: inactive

## O=c1[nH]c2ccccc2n1CCCN1CCN(C(c2ccccc2)c2ccccc2)CC1
[1]
  outcome: inactive

## CCCCNc1cc(C(=O)O)cc(S(N)(=O)=O)c1Oc1ccccc1
[1]
  outcome: inactive

## COc1ccc(CN(CCN(C)C)c2ccccn2)cc1
[1]
  outcome: inactive

## O=C(CCl)c1ccc(Cl)cc1Cl
[2]
  Potency: 12.6 µM (active)
[3]
  Potency: 15.8 µM (active)
[4]
  Potency: 7.94 µM (active)
[19]
  Potency: 7.94 µM (active)
[5]
  Potency: 10 µM (active)
[11]
  Potency: 15.8 µM (active)
[6]
  Potency: 20 µM (active)
[7]
  Potency: 20 µM (active)
[12]
  Potency: 10 µM (active)
[13]
  Potency: 6.31 µM (active)
[14]
  Potency: 10 µM (active)
[15]
  Potency: 6.31 µM (active)
[16]
  Potency: 6.31 µM (active)
[8]
  Potency: 7.94 µM (active)
[9]
  Potency: 5010 nM (active)
[10]
  Potency: 3.16 µM (active)
[17]
  Potency: 7.94 µM (active)
[18]
  Potency: 3.98 µM (active)

## O=C1N(c2ccccc2)c2ccccc2C1(Cc1ccncc1)Cc1ccncc1
[1]
  outcome: inactive

## C[C@]12C=CC(=O)C=C1CC[C@H]1[C@@H]3C[C@@H](O)[C@](O)(C(=O)CO)[C@@]3(C)C[C@H](O)[C@@]12F
[1]
  outcome: inactive

## CC1(C)[C@@H]2CC[C@@]1(C)C(=O)C2
[19]
  Potency: inactive

## CN(C)c1ccc(C(=C2C=CC(=[N+](C)C)C=C2)c2ccc(N(C)C)cc2)cc1
[5]
  Potency: 10 µM (active)

## CCCCCCCCCCCCCCCC[n+]1ccccc1
[5]
  Potency: 20 µM (active)

## Oc1ccc(Cl)cc1Sc1cc(Cl)ccc1O
[7]
  Potency: 31.6 µM (active)
[15]
  Potency: 39.8 µM (active)
[17]
  Potency: 39.8 µM (active)
[18]
  Potency: 39.8 µM (active)

## Oc1ccc(Cl)cc1Cc1cc(Cl)ccc1O
[7]
  Potency: 25.1 µM (active)
